An excerpt weighted towards active compounds, which were near 4.7% of everything screened.
Efflux pump mplx: inhibitors of Candida antifungal efflux pumps expressed in yeast. S. cerevisiae Candida pump triplex, Nile Red efflux. inhibition, % at 10 µM. 0.44% of 330,000 active. AID 485275;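 active = plate passing quality check with inhibition over a set limit, or well fluorescence over plate mean plus 4 SD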;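 note: Nile Red retained in pooled yeast measured as flow cytometry median fluorescence; 0% = buffer negative control and 100% = Enniatin B positive control; higher means more Nile Red kept so more efflux inhibition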
PABP FP inh: PABP-poly(A) binding inhibition; P11940; PABP-poly(A) RNA binding, fluorescence polarization; inhibition, % at 35 µM; 1% of 290,000 active;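 note: calls also rest on retests at 20 µM and on dose response follow-up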
eIF4H FP inh: inhibitors of RNA binding by human eIF4H; Q15056; 0.94% of 290,000 active; eIF4H fluorescence polarization binding assay; inhibition, % at 35 µM;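 note: calls also rest on retests at 20 µM and on dose response follow-up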
MLLE-PAM2 inh: blocks PAM2 peptide binding to the PABP1 MLLE domain. GST-MLLE / FITC-PAM2 fluorescence polarization. inhibition, % at 20 µM. 0.36% of 360,000 active. AID 588489; in the data active = inhibition above about 35%, passing the limit was not always enough;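 note: plate controls were DMSO wells with GST-MLLE for no effect and wells lacking GST-MLLE protein for full effect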
UBC9 SUMO inh: inhibitors of human SUMOylation (UBC9); 0.36% of 290,000 active; HTRF SUMOylation assay, SAE1/SAE2 + UBC9, in vitro; inhibition, % at 35 µM; P63279; in the data active = inhibition above about 50%, passing the limit was not always enough; inconclusive = no clear call, values can overlap the other calls
Target sequence (P63279 whole entry, looked up): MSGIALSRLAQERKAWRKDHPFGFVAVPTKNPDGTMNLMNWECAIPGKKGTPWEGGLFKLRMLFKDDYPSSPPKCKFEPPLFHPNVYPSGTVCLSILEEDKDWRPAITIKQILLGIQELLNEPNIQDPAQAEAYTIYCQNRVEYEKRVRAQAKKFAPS
ALR inh: human ALR oxidase inhibition via reduced H2O2 | purified ALR, DTT oxidation, H2O2 HRP-luminol luminescence | inhibition, % (concentration not given with the values) | 3.8% of 290,000 active | AID 485317;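 active = mean replicate inhibition above about 79%, with every replicate also reaching it, limit read from the data; inconclusive = only one of the two criteria met; inactive = mean below limit and not every replicate reaching it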
An asterisk follows results filed as active; ? = inconclusive; . = no result shown; ! = not active in a repeat. Unless noted, the rule behind the calls is not given here.

SMILES	Efflux pump mplx	PABP FP inh	eIF4H FP inh	MLLE-PAM2 inh	UBC9 SUMO inh	ALR inh
O=[N+]([O-])c1ccc(Nc2ccc(F)cc2)nc1	0	-10	-6	18	4	-3
O=C(O)/C=C/C(=O)Nc1cccnc1	0	-11	8	12	21	-5
O=C(Nc1ccccc1)N1CCCC2CCCCC21 (stereo not given)	0	0	5	9	12	-7
CCCC1(c2ccccc2)NC(=O)N(CC(=O)Nc2ccccc2C(F)(F)F)C1=O (stereo not given)	0	-4	-12	-12	-1	1
Cc1ccc(NC(=O)CSc2nccn(-c3ccc4c(c3)OCCO4)c2=O)cc1	0	.	.	16	.	99*
CN1/C(=C\C=Nc2ccc3ccccc3c2)C(C)(C)c2ccccc21	0	0	-5	-109	15	.
CCCn1cnc2cc(NCc3cccc(OC)c3O)ccc21	0	2	1	9	7	85*
O=C(c1cc(Cl)nc2ccccc12)N(Cc1nnc(-c2ccccc2Cl)o1)C1CC1	-3	-6	4	2	8	.
CCc1ccc(C(=O)/C=C/Nc2ccc(S(=O)(=O)Nc3onc(C)c3C)cc2)cc1	0	10	1	-15	-1	97*
Cc1cccc(OCc2n[nH]c(=S)n2-c2ccccc2)c1	0	-5	-3	22	10	77*
N#Cc1ccc(-c2ccc(OCC(=O)NCCCN3CCCC3=O)cc2)cc1	0	54	0	3	15	99*
CC(=O)c1ccc(NC(=O)CSc2nnc(-c3ccco3)c(-c3ccco3)n2)cc1	0	84	100	32	90*	99*
C/C(=N\NC(=O)c1ccc(-n2cnnn2)cc1)c1ccc(C)cc1	0	.	.	6	.	8
Cc1ccc(C(=O)O)cc1NC(=S)NC(=O)c1ccc(-c2ccccc2)cc1	0	19	6	18	28	98*
Oc1ccc(N2CCN(c3ncnc4sc5c(c34)CCC5)CC2)cc1	0	0	-7	4	36	99*
O=[N+]([O-])c1cccc(Cl)c1NCCNc1ncc(C(F)(F)F)cc1Cl	0	-3	-13	-2	0	100*
Cc1cccc(NC(=O)c2cccc(N3C(=O)C4C5C=CC(C6CC56)C4C3=O)c2)c1 (stereo not given)	0	-12	-12	8	15	89*
CC1CN(S(=O)(=O)c2cccc(C(=O)NCC(c3cccs3)N3CCOCC3)c2)CC(C)O1 (stereo not given)	.	.	.	11	.	.
Cc1cccc(/C(N)=N/OC(=O)c2ccc3c(c2)OCO3)c1	0	72*	2.0*	5	6	97*
O=C(O)CNc1ccccc1C(=O)O	0	39	74*	3	13	-1
Cn1c(SCc2ccc(C#N)cc2Cl)nc2ccccc21	0	5	-2	12	18	96*
O=S(=O)(c1ccc(Cl)c(NC(=S)N/N=C/c2c(F)cccc2F)c1)N1CCOCC1	0	-1	-10	-5	0	-2
COc1cc(/C=C/C(=O)Nc2nnc(CC(C)(C)C)s2)cc(OC)c1OC	0	10	-4	44*	11	33
Cc1ccc(NC(=O)C2(S(=O)(=O)c3ccc(Cl)cc3)CC2)cc1	0	1	-3	-11	-2	3
CCN(CCCNC(=O)CCc1nc(-c2ccc(OC)cc2)no1)c1cccc(C)c1	0	3	0	-2	-8	87*
SMILES	Efflux pump mplx	PABP FP inh	eIF4H FP inh	MLLE-PAM2 inh	UBC9 SUMO inh	ALR inh
Cc1nc2c3ccccc3nc(NNC(=O)CCC(=O)NCCN3CCN(c4ccccc4)CC3)n2n1	0	0	0	2	-3	98*
O=C(CCOc1ccccc1)Nc1cccc([N+](=O)[O-])c1	0	-1	-2	-7	-25	3
CCOC(=O)C1=C(COC(=O)c2ccc(Br)c(S(=O)(=O)N3CCOCC3)c2)NC(=O)NC1C (stereo not given)	.	.	.	-3	.	.
S=C(Nc1nc2c(s1)CCCC2)NC1CC1	0	-2	-8	16	11	86*
CC(C)N1CCCC(C)(C(=O)Nc2nccc3ccccc23)C1 (stereo not given)	.	.	.	13	.	.
CN(C)c1cc(N/N=C\c2ccccc2)nc(N(C)C)n1	0	6	3	32	.	2

High-throughput results from PubChem BioAssay.
